DAX1 inh-1 = blocks DAX1 repression of SF-1 activated StAR promoter. inhibition, % at 6.8 µM. 1.1% of 370,000 active. AID 652010. HEK293T StAR-luciferase reporter, SF-1/DAX-1 repression relief;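 active = inhibition above the mean over all tested compounds plus 3 SD, cut at about 3.6% in these data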;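 also: 0% = DAX-1 cells with DMSO and 100% = cells lacking DAX-1 with DMSO; higher inhibition means more luminescence from relief of DAX-1 repression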
hcDAF12 agonist = activators of H. contortus DAF-12 nuclear receptor; HEK293 hcDAF-12 lit1-tk-luc reporter, luminescence; 0% DMSO, 100% Δ7-dafachronic acid; activation, % at 6.8 µM; 1.4% of 370,000 active;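 active = activation above the mean of all tested compounds plus 3 SD, cut at about 5.5% in these data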;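 also: 100% = response to 3 µM Δ7-dafachronic acid high control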
ssDAF-12 act = activators of S. stercoralis DAF-12 nuclear receptor; activation, % at 6.8 µM; HEK293 ssDAF-12/GRIP1 lit1-tk-luc reporter, luminescence; % of 3 µM dafachronic acid response; 1% of 370,000 active; AID 652126;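 active = activation above the mean over all tested compounds plus 3 SD, cut at about 0.9% in these data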;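 also: 0% = DMSO-only wells and 100% = 3 µM delta7-dafachronic acid wells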
DAX1 inh-2 = inhibitors of human orphan nuclear receptor DAX1 (NR0B1) | inhibition, % at 6.75 µM | P51843 | 0.99% of 340,000 active | HEK293 Gal4-DAX1 luciferase reporter, luminescence;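 active = inhibition above the mean over all tested compounds plus 3 SD, cut at about 4.2% in these data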;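 also: 0% = DAX1-transfected cells with DMSO and 100% = empty-vector control cells with DMSO; inhibition shows as a rise in luminescence from relieved DAX1 repression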
Target sequence (P51843 207-470 limits assumed): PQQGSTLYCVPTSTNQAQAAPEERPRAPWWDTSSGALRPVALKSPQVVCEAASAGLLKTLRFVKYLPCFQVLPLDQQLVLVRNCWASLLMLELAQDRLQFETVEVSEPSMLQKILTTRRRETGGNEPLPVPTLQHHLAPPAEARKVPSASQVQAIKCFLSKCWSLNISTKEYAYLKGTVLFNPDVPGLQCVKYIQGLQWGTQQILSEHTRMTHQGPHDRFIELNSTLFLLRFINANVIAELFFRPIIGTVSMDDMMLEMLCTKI
hgDAF12 agonist = agonists of H. glycines DAF-12 nuclear receptor; 1.8% of 370,000 active; HEK293 GAL4-hgDAF12 UAS-luciferase reporter, agonist luminescence; normalized to butyrate control; AID 687014; activation, % at 6.8 µM;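 active = activation above a cutoff set at the mean of all screened compounds plus 3 SD, cut at about 10% in these data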;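 also: 0% = DMSO wells and 100% = sodium butyrate wells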
AHR activator = activators of human aryl hydrocarbon receptor; P35869; AHR-responsive luciferase reporter cells, luminescence; 2.5% of 320,000 active; activation, % at 5 µM; in the data active = activation above about 47%;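 also: 0% = vehicle wells and 100% = reference agonist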
Numbers without * were called inactive; . = no result given. Most compounds without a hit are left out; they make up all but 5.7% or so of the library.

SMILES	DAX1 inh-1	hcDAF12 agonist	ssDAF-12 act	DAX1 inh-2	hgDAF12 agonist	AHR activator
Cn1c(CNC(=O)c2ccc(F)cc2)nc2ccccc21	0	0	0	1	1	14
COCCn1c(-c2cccs2)nc2nc3ccccc3nc21	0	4	-1	-2	0	37
Cc1ccc(S(=O)(=O)N2[C@@H](c3ccccc3F)C(C(=O)O)=CC[C@H]2c2ccc(Cl)c(Cl)c2)cc1	0	-1	-1	0	0	-1
C=CCN(CC=C)CCOc1cccc(Oc2ccccc2)c1	0	0	-1	-1	-1	-2
COc1ccccc1C1CC(=O)Oc2cc(O)ccc21 (configuration not stated)	4.0*	-1	-2	0	1	.
CC(C)(C)n1nc(C2CC2)cc1NC(=O)Nc1ccccc1	0	0	-1	.	-4	.
COc1ccc(C(=O)/C=C/Nc2cc(C)on2)cc1	4	2	0	1	12*	6
COc1cc(/C=N/NC(=O)CN2CCCCC2)ccc1OCc1ccc(Br)cc1	2	3	0	2	12*	20
COc1ccc(NC(=O)CSc2nc(C)cs2)c([N+](=O)[O-])c1	-1	0	0	2	2	-1
CC(NC(=O)CN1C(=O)NC2(CCCCCC2)C1=O)c1ccccc1Cl (configuration not stated)	1	-1	1.1*	1	-1	-1
CCOc1ccc2nc(NCCNC(=O)C(C)C)c(C)cc2c1	0	0	-1	-1	2	48*
Cn1cc(C(=O)C(=O)N2CCCc3ccccc32)c2ccccc21	-1	-2	-3	0	3	68*
CC1=C(C(=O)OCC2CCCO2)C(c2ccc(C)cc2)C2=C(CCCC2=O)N1 (configuration not stated)	0	-2	-2	1	1	2
Nc1ccc(O)c(-c2nc3ccccc3s2)c1	2	4	1.2*	1	7	22
O=[N+]([O-])c1ccccc1O[C@@H]1O[C@H](CO)[C@H](O)[C@H](O)[C@H]1O	0	-2	-1	2	-1	6
Cc1sc(NC(=O)c2c(F)cccc2F)nc1-c1ccccc1	-1	-2	-1	-2	0	65*
CN(C)C(=O)c1ccc(NC(=O)COC(=O)C2(c3ccccc3)CCCC2)cc1	-2	1	-2	-1	4	-1
O=C(Nc1ncccc1Cl)c1ccc2c(c1)OCCO2	3	0	-2	0	10	-2
COc1ccc(CCn2c(SCCN3CCCCC3)nc3ccccc3c2=O)cc1OC	0	-4	-2	0	1	-3
CC(=Nc1ccccc1)C1=C(O)CC(C)(C)CC1=O	0	-1	-1	2	-3	1
O=C(CC(=O)c1ccccc1O)c1cccc(F)c1	.	.	.	0	.	11
Cc1cccc(N2CCN(CC(O)COc3ccccc3)CC2)c1 (configuration not stated)	0	-2	-2	4.8*	3	.
Cc1ccc(-c2nc3ccc(C(=O)O)cc3nc2-c2ccc(C)cc2)cc1	-1	0	-1	4	-1	6
COc1ccc(-c2[nH]ncc2CN2CCN(Cc3cccs3)CC2)cc1F	0	0	-1	7.8*	-1	2
CCOC(=O)c1ccc(Nc2nnc(C)c3ccccc23)cc1	0	-3	-2	0	-2	-3
SMILES	DAX1 inh-1	hcDAF12 agonist	ssDAF-12 act	DAX1 inh-2	hgDAF12 agonist	AHR activator
Cn1c(SCc2ccccc2)nnc1-c1ccc2nonc2c1	1	-1	-2	0	-2	2
O=C(N/N=C/c1ccc(Cl)cc1Cl)C(=O)NC1CC1	1	0	-1	0	-1	3
O=C(CSc1nc2ncc(Br)cc2[nH]1)Nc1ccc2c(c1)OCO2	-2	-1	-2	0	3	50*
Nc1nc2n[nH]nc2c(=O)[nH]1	0	2	1.5*	2	1	0
O=C(CSc1nnnn1C1CCCCC1)Nc1ccc2c(c1)OCO2	0	-2	-2	-1	-3	20
COC(=O)/C(=C/Nc1cccc2ccccc12)[N+](=O)[O-]	0	3	0	0	-2	62*
Cc1cc(C)nc(Nc2nc3ccccc3o2)n1	1	1	-1	3	5	26
Cc1ccc(NS(=O)(=O)c2ccc3c(c2)OCCCO3)cc1S(=O)(=O)N1CCOCC1	-3	0	-1	0	3	0
COC(=O)c1ccc2c(c1)NC(=O)C(N(CC(C)C)CC(C)C)S2 (configuration not stated)	0	0	-1	5.1*	-2	0
Cc1cc(C(=O)NNS(=O)(=O)c2cccc(Cl)c2)nn1C(C)(C)C	0	-1	-1	4.2*	-1	41
O=C(NC(=S)NC1CCCCCC1)c1cncc(Br)c1	2	2	-1	1	11*	17
Cc1cc(C)n2ncc(C(=O)NCc3cccnc3)c2n1	0	0	-1	-1	0	68*
O=C(OCc1nc2ccccc2c(=O)[nH]1)c1cccs1	0	2	-1	1	0	55*
C#CCN(C[C@H]1[C@H](OC(=O)NCCCCCC)[C@H](OC(=O)NCCCCCC)CN(C(=O)OC(C)C)N1C(=O)OC(C)C)S(=O)(=O)c1ccc(C)cc1	-1	-2	-1	.	0	.
CCC[C@H]1CN(c2ccccc2)C(=O)[C@@H]1CC(=O)Nc1ccc(OC)cc1	-1	-2	-2	2	-5	.
Cc1cc(C)c2cc3c(N)c(C(=O)N4CCc5ccccc5C4)sc3nc2c1	0	0	-2	-1	-2	10
CC(=O)Oc1cc2c(C(=O)NCc3ccncc3)c(C)oc2c2ccccc12	-2	-2	-1	-1	2	52*
COCC(=O)N1CCCc2ccccc21	0	6.3*	0	0	4	17
Cc1cccc(Cc2nnc(CCC(=O)N3CCCCC3c3nccs3)o2)c1 (configuration not stated)	0	-1	-1	0	-1	3
O=C(CNS(=O)(=O)c1ccccc1Br)OCC(=O)N1CCc2ccccc21	1	0	-1	1	0	3
Cc1ccccc1Nc1nc(-c2sc(NC(=O)c3ccccc3)nc2C)cs1	.	.	.	.	.	62*

Screens (PubChem)
